Experimental data: PubChem BioAssay AID2496 (Sanford-Burnham Center for Chemical Genomics, 2010)
A number with no mark means an inactive call. Activity calls are given as the source filed them. No stated cut-off is given here; in the data, active means IC50 below about 40 µM; inactive means the rest.

Assay: compound optical interference in time-resolved FRET – biochemical, fluorescence ratio, artefact control, SAR follow-up (AID 2496)
Conditions: HTRF spectral interference counter-screen

SMILES | IC50
Nc1ncnc2oc(-c3ccco3)c(-c3ccco3)c12 | > 50 µM
CC(/C=C/c1ccco1)=NNC(=O)c1cccnc1 | > 50 µM
COc1ccc(CCNC(=O)c2cc(-c3ccco3)nc3ccccc23)cc1 | 15 µM (active)
CC(=O)Oc1ccc(N2C(=O)C3C(C2=O)C2(C)C=CC3(C)O2)cc1 (configuration not stated) | 2.86 µM (active)
CCNC(=O)COC(=O)c1cc(-c2ccco2)nc2ccccc12 | > 50 µM
CCN(CC)C(=O)COC(=O)c1cc(-c2ccco2)nc2ccccc12 | 16.4 µM (active)
CCCCc1ccc(/C=C2\C(=O)c3ccccc3C(O)=C2C(=O)OCC)cc1 | 4.14 µM (active)
CC(=O)NS(=O)(=O)c1ccc(NC(=O)/C=C/c2ccc(C)o2)cc1 | > 50 µM
Cc1ccc(/C=C/C(=O)N2CCN(c3ncccn3)CC2)o1 | > 50 µM
CNc1nc(-c2ccccc2)[n+](-c2ccc(C)cc2)s1 | > 50 µM
Nc1c(C(=O)NC2CC2)sc2nc3c(c(-c4ccco4)c12)CC/C3=C/c1ccco1 | 2.98 µM (active)
O=C(NC1CCCC1)c1ccc2nc(-c3ccco3)c(-c3ccco3)nc2c1 | > 50 µM
O=C(Nc1ccc2nc(-c3ccco3)c(-c3ccco3)nc2c1)N1CCOCC1 | 7.32 µM (active)
Cc1ccc(S(=O)(=O)N(C)C)cc1NC(=O)c1cc(-c2ccco2)nc2ccccc12 | > 50 µM
Nc1ccc(-c2nc3c(Cl)c(N)ccc3[nH]2)cc1 | 5.59 µM (active)
CCOC(=O)N1CCN(C(=O)c2ccc3nc(-c4ccco4)c(-c4ccco4)nc3c2)CC1 | 6.55 µM (active)
COc1ccc(NC(=O)c2cc(-c3ccco3)nc3ccccc23)cc1S(=O)(=O)N1CCOCC1 | 37.2 µM (active)
O=C(COC(=O)c1c2c(nc3ccccc13)/C(=C/c1ccco1)CC2)NC1CCCC1 | 4.42 µM (active)
CN(CCC#N)C(=O)COC(=O)c1c2c(nc3ccccc13)/C(=C/c1ccco1)CC2 | 8.9 µM (active)
CCN(CC)CCNC(=O)c1cc(-c2ccco2)nc2ccccc12 | 19.8 µM (active)
CC(/C=C/c1ccco1)=NNC(=O)c1cc(C)[nH]n1 | > 50 µM
O=C(CSc1ccc(Cl)cc1)Nc1cccc(-c2nc3ccccc3[nH]2)c1 | 12.8 µM (active)
CN(C(=O)COC(=O)c1cc(-c2ccco2)nc2ccccc12)C1CCS(=O)(=O)C1 (configuration not stated) | 26.6 µM (active)
Cc1ccc(/C=C/C(=O)NCc2ccc(S(N)(=O)=O)cc2)o1 | > 50 µM
CCCc1ccc(/C=C2\C(=O)c3ccccc3C(O)=C2C(=O)OCC)cc1 | > 50 µM
CCOC(=O)c1sc2nc(-c3ccco3)c3c(c2c1N)CC(C)(C)OC3 | > 50 µM
O=C(NN=Cc1ccc(F)cc1)c1cc(-c2ccco2)nc2ccccc12 | > 50 µM
